Hits are enriched below; roughly 4.9% of the tested compounds scored in any of these assays.
NALP3 yeast inh = NALP3 inflammasome inhibitors in reconstituted yeast, primary screen, luminescence, uHTS; inhibition, % at 10 µM; Yeast reconstituted NLRP3/ASC/caspase-1, beta-gal luminescence, 24 h; actives 0.39% (n = 330,000); AID 2825, 2010;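 active means inhibition of 50% or more; inactive means inhibition below 50%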;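 further: plate controls were induced DMSO wells for no effect and uninduced yeast grown without galactose for full effect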
tim23-1 inh = growth inhibitors of tim23-1 mutant yeast, primary screen, luminescence, uHTS; S. cerevisiae tim23-1 growth, BacTiter-Glo luminescence, 24 h; actives 1.3% (n = 330,000); inhibition, % at 20 µM; AID 463212, 2010;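 active means growth inhibition of the mutant yeast at or above 50%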;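 further: temperature-sensitive mutant grown at 25 °C; plate controls were DMSO-treated mutant yeast for no effect and medium wells lacking yeast for full effect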
TIM10 inh = growth inhibitors of isogenic TIM10 control yeast, primary screen, counter-screen for tim10-1 yeast inhibitor project, luminescence, uHTS | S. cerevisiae TIM10 strain growth, BacTiter-Glo luminescence, 24 h | inhibition, % at 10 µM | actives 1.4% (n = 330,000) | AID 463195, 2010;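 active means inhibition of 40% or more at the single tested concentration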;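 further: wild-type TIM10 isogenic control strain grown at permissive 25 °C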
tim10-1 inh = growth inhibitors of tim10-1 mutant yeast, primary screen, luminescence, uHTS | inhibition, % at 20 µM | AID 463190, 2010 | S. cerevisiae tim10-1 ts strain growth, BacTiter-Glo, 24 h | actives 2.2% (n = 330,000);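 active means inhibition of at least 40%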;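 further: mutant grown at 25 °C; 0% = DMSO wells with yeast and 100% = wells holding no yeast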
NALP1 yeast inh = NALP1 inflammasome inhibitors in reconstituted yeast, colorimetric, S. cerevisiae, triplicate retest | S. cerevisiae NALP1/ASC/caspase-1 growth, X-gal OD620, 72 h | inhibition, % at 10 µM | actives 0.61% (n = 280,000) | AID 2071, 2009; in the data active means inhibition mostly above about 24%, no sharp cut-off; inactive means mostly below about 32%
SKKanGAS inh = S. pyogenes SKKanGAS growth inhibitors in kanamycin, primary screen, streptokinase expression inhibitor project, SKKanGAS strain, BacTiter-Glo luminescence; 6 h; actives 1.3% (n = 300,000); AID 1662, 2009; inhibition, % at 7.5 µM;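 active means mean replicate score, as percent of positive control median, at least 50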;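 further: strain carries kanamycin resistance gene driven by streptokinase promoter and grows in 40 µg/ml kanamycin; loss of luminescence reflects streptokinase promoter inhibition or plain growth inhibition; 0% = median of DMSO wells and 100% = positive control at its reference dose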
tim10-1 confirm = growth inhibitors of tim10-1 mutant yeast, confirmation, single concentration, luminescence, S. cerevisiae. shares compounds with tim10-1 inh. S. cerevisiae tim10-1 ts strain growth, BacTiter-Glo, 24 h. inhibition, % at 20 µM. actives 56% (n = 7,400);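 active means inhibition of yeast growth at or above a set limit in either of two repeat tests at 20 µM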;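 further: tim10-1 mutant grown at permissive 25 °C to find synthetic lethal compounds; 0% = DMSO yeast wells and 100% = medium wells without yeast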
An asterisk follows results filed as active; ? = inconclusive; / = no result given.

SMILES	NALP3 yeast inh	tim23-1 inh	TIM10 inh	tim10-1 inh	NALP1 yeast inh	SKKanGAS inh	tim10-1 confirm
CCC/C(=N\NC(=O)Cc1csc(N2CCOCC2)n1)c1ccccc1	-4.7	19.3	-10.9	17.0	-21.2	8.9	/
CCOc1ccccc1N1CCN(C(=O)c2ccc(-c3ccc(OC(C)=O)cc3)cc2)CC1	2.9	37.9	15.6	40.6*	6.5	33.8	22.9
Cc1cc(C(=O)N/N=C/c2cc(Br)c(Br)o2)n[nH]1	13.4	10.7	20.6	-11.4	3.6	2.0	/
Cc1ccn2c(NC(=O)c3cccs3)c(-c3ccccc3)nc2c1	11.1	21.8	12.8	0.7	30.6	3.6	/
Cc1cc(C)c(COc2ccc(/C=N/n3c(C)n[nH]c3=S)cc2)c(C)c1	17.9	39.3	14.4	41.2*	12.9	?	11.3
N/C(=N\OC(=O)c1ccc(Cl)c(Cl)c1)c1ccccn1	25.2	14.5	20.3	20.3	26.8	-6.7	/
CCN(CC(=O)Nc1c(F)cccc1F)C(=O)C1CC1	13.6	9.8	12.8	4.0	/	/	/
Cc1ccc(-n2ncc3c(NCc4ccc5c(c4)OCO5)ncnc32)c(C)c1	19.0	9.3	-10.5	41.4*	-3.2	18.6	1.5
Cc1cccc(NC(=O)c2nc[nH]c2C(=O)N2CCC(C)CC2)c1	-0.1	22.9	17.1	16.4	/	/	/
CC(C)Nc1nc(Cl)nc(NCCOc2ccccc2)n1	17.7	-12.0	8.1	40.1*	34.2	-6.6	22.6
O=C(NC(=S)Nc1ccccc1N1CCCCC1)c1ccc(-c2cccc([N+](=O)[O-])c2)o1	1.9	17.5	15.6	40.6*	-7.8	9.3	5.5
CCOC(=O)C1=NN(c2ccccc2)C(=O)/C1=C\c1ccc(N(C)C)cc1	5.4	23.9	12.9	40.2*	30.6	-11.0	19.9
Cc1nnc(N=c2ssnc2Cl)o1	12.0	38.8	27.7	27.2	/	/	/
OCCCc1nc2n(n1)C(c1cccs1)C=C(c1ccc(Br)cc1)N2 (stereo not given)	18.9	31.9	4.3	35.3	35.2	23.7	/
N/C(=N\OC(=O)c1ccco1)c1cccc([N+](=O)[O-])c1	11.2	10.1	5.7	29.5	-7.4	-6.9	/
CCN(CC)CCNCC1C(=O)O[C@@H]2C[C@@]3(C)CCC[C@H](C)C3=C[C@H]12 (stereo not given in full)	13.3	43.6	23.5	51.4*	21.2	-1.6	37.0*
N#CCc1ccc(Oc2ncc(C(F)(F)F)cc2Cl)cc1	-9.1	38.8	30.7	47.5*	-7.6	-3.6	27.9
Cc1nc(CN2CCN(S(=O)(=O)c3c(Cl)cc(Br)cc3Cl)CC2)cs1	18.0	45.2	32.8	48.7*	/	/	43.7*
Cn1cncc1C#Cc1c(C=O)[nH]c2ccccc12	7.5	43.5	17.6	-2.3	/	/	/
Cc1cc(C)n(-c2nc(C)nc3sc4c(c23)CCC(C)C4)n1 (stereo not given)	0.6	47.1	27.2	42.3*	-6.4	9.6	29.1
CN(C)c1ccc(-c2cc3ccccc3c(=O)o2)cc1	34.7	11.1	5.4	-3.2	/	/	/
Cc1cc(-c2ccccc2)n(-c2ccccc2)n1	3.2	32.4	14.6	23.2	8.9	13.8	/
Cc1ccc(C(=O)N/C(=C\c2ccc(Cl)cc2)C(=O)NCC2CCCO2)cc1 (stereo not given)	13.9	15.9	4.8	17.8	3.5	-1.2	/
CCOC(=O)C1CCN(C2CC(=O)N(c3cccc(Cl)c3)C2=O)CC1 (stereo not given)	8.9	23.0	9.5	41.5*	15.8	0.0	37.5*
